Tg IFNy HTS: blocks Toxoplasma gondii growth in the presence of IFN-gamma | activity change, negative = inhibition, % (concentration not given with the values) | Toxoplasma gondii growth in IFN-gamma-treated host cells; hits give low values | actives 3.8% (n = 69,000); in the data active = activity change below about -70%, passing the limit was not always enough;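 note: host cells are HeLa cells infected with Toxoplasma gondii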
The depositor's hits bear a star; i = inactive. The sample as a whole holds a higher share of hits than the screen did.

SMILES | Tg IFNy HTS
CC(=O)N1CCC(C(=O)NCc2ccccc2)(N(Cc2ccccc2C)C(=O)c2ccc(C)cc2)CC1 | 35.7
O=C(Nc1cccc(-c2noc(COc3ccccc3)n2)c1)c1cccs1 | -34.0
O=C(O)C(O)Cc1ccc(O)c(O)c1 (stereo unspecified) | 14.0
CCS(=O)(=O)N1CCC2(CCC2NC(=O)c2cnccn2)CC1 (stereo unspecified) | 5.6
COc1ccc(C)cc1NC(=O)Cn1c(=O)cc(-c2nc(C3CC3)no2)c2ccccc21 | -87.4*
Cc1nc(-c2ccc(CNC(=O)c3cc(CC(C)C)nn3C)cc2)no1 | -77.8*
Cc1ccc(Nc2nc(C(=O)NC3CCCC3)nc3ccccc23)cc1 | -35.5
CN1CCN(C2=Nc3ccccc3Sc3ccc(Cl)cc32)CC1 | 9.0
CCC/C=C/c1cccc(-n2cnnc2)c1 | -32.3
CC(C)CCCC1CN(Cc2ccncc2)CCO1 (stereo unspecified) | -23.7
CS(=O)(=O)Nc1ccc2oc3ccccc3c(=O)c2c1 | -92.1*
Cc1nc2ncc(-c3cc(NCc4ccccn4)nc4[nH]ccc34)cc2[nH]1 | -1.0
CCc1ccc(Nc2nc(C(=O)NCCc3cnc[nH]3)nc3ccccc23)cc1 | -34.1
COc1cc(CC(=O)N2CCN3C(=O)CNC(=O)C3C2)cc(OC)c1OC (stereo unspecified) | 1.4
O=C(Nc1ccccc1Cl)c1c(O)c2cccnc2n(-c2cccc(F)c2)c1=O | -87.0*
COc1ccc(CNC(=O)CC2N=C3c4ccccc4N=C(SCc4ccccc4F)N3C2=O)cc1 (stereo unspecified) | 5.1
Cc1cccc(-c2nnc(-c3nc(NCc4ccc(C)o4)c4ccccc4n3)o2)c1 | -80.4*
O=C(C[C@@]12COC[C@H]1CN(c1ncc(F)cn1)C2)NCc1ccccn1 | 0.9
Cc1ccc(S(=O)(=O)NCCc2sc(-c3cccc(C)c3)nc2C)cc1 | i
Cc1ccc(C)c(S(=O)(=O)NCCc2csc(-c3cccc(F)c3)n2)c1 | -9.9
Cc1cc(=O)[nH]n(-c2ccccc2)c1=O | -48.8
O=C(NCCc1csc(-c2ccc(F)cc2)n1)C(=O)Nc1ccc(F)cc1F | 14.4
CCCC#Cc1ccc2c(c1)O[C@@H](CN(C)Cc1ccccn1)[C@@H](C)CN([C@H](C)CO)S2(=O)=O | -29.5
CCc1cccc2c(CC(=O)NCCn3nc(C)nc3C)c(C)[nH]c12 | 205.2
COc1cc2c(cc1CNC(=O)C1CC(=O)N(CC(C)C)C1)CCC2 (stereo unspecified) | 2.7
